# Test results as given in PubChem BioAssay (NCATS).
# Inconclusive results are not listed. Where a call stands in place of a potency, no number is given. The source made the active and inactive calls. The call rests on the fitted dose curve; in most records, active means well fitted inhibition curve with a large enough effect; inconclusive means small, poorly fitted or top-dose-only effect; inactive means flat fitted curve, though single readings scatter.
# Molecular target: Glutathione peroxidase 1 (Homo sapiens) (UniProt P07203)
# Sequence (P07203 whole entry, looked up): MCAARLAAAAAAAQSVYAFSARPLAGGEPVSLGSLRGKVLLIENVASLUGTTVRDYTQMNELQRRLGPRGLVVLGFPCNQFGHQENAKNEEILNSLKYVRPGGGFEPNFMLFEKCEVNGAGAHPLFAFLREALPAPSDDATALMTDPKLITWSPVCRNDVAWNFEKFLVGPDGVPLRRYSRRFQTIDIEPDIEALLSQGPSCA
# Test: Primary qHTS Assay for Inhibitors of Recombinant Selenoprotein Glutathione Peroxidase 1 (GPX1) (AID 1845191); further: nearly all actives have a fitted effect of over 65% in size
# Settings: recombinant GPX1, GR-coupled NADPH fluorescence, 15 min; series mostly up to 48.8 µM
# Method in brief: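 GR-coupled readout: NADPH consumption tracked by fluorescence, ex 340/em 450 nm, at t=0 and after 15 min at RT. Final mix 10 nM GPX1, 1 mM GSH, 0.5 mM CHP, 0.5 mM NADPH, 100 nM GR, 0.01% BSA, following 30 min enzyme–compound preincubation.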
row,Compound,Potency
1,CC(C)(C)n1nc(Cc2cccc3ccccc23)c2c(N)ncnc21,inactive
2,CC(=O)Nc1sc2c(c1-c1ccc(N3CCN(C)CC3)cc1)CCNC2,inactive
3,Cc1ccc(NS(=O)(=O)c2cc3c(cc2Cl)CCC(=O)N3)cc1Cl,inactive
4,[2H]C([2H])(Nc1nc(-c2ccccc2C([2H])(C([2H])([2H])[2H])C([2H])([2H])[2H])ncc1C)c1ccc(-n2ccnn2)cc1,inactive
5,Cc1noc(CN(C)c2ncnc3ccc(-c4ccc5c(c4)OCO5)cc23)n1,inactive
6,CN(C(=O)c1cn2c(-c3ccc(C(F)(F)F)cc3)cnc2cn1)c1ccc(C#N)cc1,inactive
7,Cc1ccc(NS(=O)(=O)c2ccc3c(c2)CCC(=O)N3)cc1C,inactive
8,Cc1ccc(NS(=O)(=O)c2cc3c(cc2N[C@H](C)CO)NC(=O)CC3)cc1C,inactive
9,COC(=N)c1nc2ccc3ncnc(Nc4ccc(F)cc4Br)c3c2s1,inactive
